These results are taken from PubChem BioAssay AID1851 (National Center for Advancing Translational Sciences (NCATS), 2009).

SMILES strings stand for the structures. In all, about 16,000 compounds went through this assay and about 5,700 (36%) were called active. Not shown: some 24% with an inconclusive outcome. This is one part of the list. Values without a mark were called inactive. Calls follow the shape of the dose curve; as a rule, active = well fitted curve in the direction sought with a large enough effect; inconclusive = small, poorly fitted or top-dose-only effect, or effect the other way; inactive = no such curve, though single readings can be large or run the other way.

Usually AC50 stands for the concentration at which the activity in the assay is half-maximal.
% is scaled to controls: 0 for no effect and ±100 for the full control effect.

The target of this experiment is Cytochrome P450 1A2 (Homo sapiens) (UniProt P05177). In words: Cytochrome panel assay with activity outcomes. The conditions noted are these: recombinant CYP, pro-luciferin dealkylation, luminescence, p450-cyp1a2; series mostly up to 57.1 µM; activity, negative = inhibition: at the top concentration.
Cytochrome P450 1A2 (Homo sapiens), sequence (P05177 whole entry, looked up): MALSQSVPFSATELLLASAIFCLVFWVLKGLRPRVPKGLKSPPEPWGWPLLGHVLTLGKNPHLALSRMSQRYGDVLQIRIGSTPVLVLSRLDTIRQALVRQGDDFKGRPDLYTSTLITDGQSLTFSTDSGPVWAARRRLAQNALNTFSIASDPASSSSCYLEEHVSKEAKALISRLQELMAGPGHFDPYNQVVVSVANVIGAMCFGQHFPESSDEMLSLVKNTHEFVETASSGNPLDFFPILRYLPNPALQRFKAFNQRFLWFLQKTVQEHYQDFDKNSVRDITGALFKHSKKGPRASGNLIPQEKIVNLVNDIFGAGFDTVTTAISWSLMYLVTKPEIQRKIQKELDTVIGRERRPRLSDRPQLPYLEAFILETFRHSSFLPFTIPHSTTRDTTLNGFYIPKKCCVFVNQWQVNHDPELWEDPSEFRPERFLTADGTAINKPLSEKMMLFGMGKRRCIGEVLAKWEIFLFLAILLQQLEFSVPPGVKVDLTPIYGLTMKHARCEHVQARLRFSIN
Turning to `O=C(CCc1ccccc1)NNC(=O)C1CCCCC1`, the “activity, negative = inhibition” value is -5.87%. As for `COc1ccc(C(C(=O)NC2CCCC2)N(C(=O)c2snc(-c3ccc(F)cc3)c2N)c2ccc(F)cc2)cc1` (stereo not drawn), the “activity, negative = inhibition” value is -15.3%. Same read-out and setting: the value for `CCN(c1ccccc1)S(=O)(=O)c1ccc(NC(=S)NC(=O)c2cccs2)cc1` was -24.5%; that for `CCC(C)(C(=O)NC1CCCC1)N(Cc1ccco1)C(=O)c1ccccn1` (stereo not drawn) was -21.7%.

Regarding `CS(=O)(=O)Nc1cccc(-c2cc(NCc3cccs3)ncn2)c1`, the AC50 was 6.31 µM (active).

For the compound `CCN(CC)CCNC(=O)Cn1nc(-c2ccc(C)cc2)ccc1=O`, the “activity, negative = inhibition” value is -5.38%.

Consider `CN(C)C(=O)c1ccc(-c2ccc3ncnc(N4CCOCC4)c3c2)cc1`, for which the “activity, negative = inhibition” value was -16.8%.

`CCOCCCN1C(=O)CN(C2CCCCCC2)C(=O)C1c1ccc(OC)cc1` (stereo not drawn): the “activity, negative = inhibition” value was -10.7%. Still for that read-out and setting: then `CC(C)(C)C1CCC(OCC(O)CN2CCN(c3ccccc3)CC2)CC1` (stereo not drawn), with -2.29%.

Regarding `COc1ccccc1CNC(=O)C1CCN(S(=O)(=O)N2CC(C)CC(C)C2)CC1` (stereo not drawn), the “activity, negative = inhibition” value was -15.6%. Still for that read-out and setting: the value for `C#CCCCO/N=C1/C[C@@H](O)[C@@H](O)[C@@H]2[C@@H]3C(=O)N(CC)C(=O)[C@H]3CC[C@H]12` was -27.8% [at 11.4 µM]; that for `O=C(Nc1c2c(nn1-c1ccc(F)cc1)CS(=O)(=O)C2)C12CC3CC(CC(C3)C1)C2` was -9.18%.

Turning to `COc1ccc2[nH]cc(CCNc3nc(-c4ccc(C(=O)N(C)C)cc4)nc4ccccc34)c2c1`, the AC50 is 15.8 µM (active). For `NC(=O)NC(=O)CSc1nnc(-c2ccco2)n1Cc1ccccc1`, the “activity, negative = inhibition” value is 3.98%.

For `CNc1ncnc2ccc(-c3ccccc3CN(C)C)cc12`, the AC50 was 3.16 µM (active). Turning to `COc1ccc(/C=C(/C#N)C(=O)Nc2cc(C)ccc2C)cc1C(=O)O`, the “activity, negative = inhibition” value is -0.1%. For the compound `CCN1C(=O)C(O)(CC(=O)/C=C/C=C/c2ccccc2)c2ccccc21` (stereo not drawn), the AC50 was 10 µM (active). For the compound `O=C(Nc1ccccc1)N1CC[C@@]2(CCCN(C(=O)c3cnccn3)C2)C1`, the “activity, negative = inhibition” value is -8.64%. For `CCOC(=O)c1[nH]c2cc3c(cc2c1NC(=O)CN1CCc2ccccc2C1)OCO3`, the AC50 was 2.82 µM (active). For the compound `Cn1c(=O)c(-c2ccc(F)cc2)nc2cnc(N3CCOCC3)nc21`, the concentration at half-maximal activity (AC50) was 2.51 µM (active).

For the compound `c1ccc(-c2ccc(N3CC4(CCNCC4)C3)cc2)cc1`, the AC50 is 15.8 µM (active).

Consider `O=C(O)CCSc1ncnc2nc[nH]c12`, for which the activity, negative = inhibition was -3.4% [at 11.4 µM]. The same measure, in the same setting: the value for `CCCn1nc(C(=O)NCC(C)(C)N2CCOCC2)c2ccccc2c1=O` was -25.2%; that for `COc1ccc(-n2nc(C(=O)NCC(=O)Nc3ccccn3)c3ccccc3c2=O)cc1` was -4.65%; that for `CCn1cc(C(=O)O)c(=O)c2cc(F)c(N3CCNCC3)nc21` was -10.1% [at 25.6 µM]. For the compound `CN(C)Cc1ccccc1-c1ccc2ncnc(NC3CCNCC3)c2c1`, the “activity, negative = inhibition” value is -9.16%. Regarding `NC(=O)c1nnn(Cc2cc(Cl)c(C(=O)c3ccc(Cl)cc3)c(Cl)c2)c1N`, the activity, negative = inhibition is -2.19% [at 2.29 µM]. With `CC(=O)OC[C@@H]1O[C@H](C/C=N\O[C@@H](C)c2cn([C@H]3COC[C@H]3O)nn2)C=C[C@@H]1OC(C)=O`, the activity, negative = inhibition is -4.99% [at 11.4 µM]. On the same count and under the same terms, then `Cc1cc(Cc2cc(C)cc(C(C)(C)C)c2O)c(O)c(Cc2cc(C)cc(C(C)(C)C)c2O)c1`, with -15.6% [at 2.29 µM]; and `COc1ccc(-c2cnnc(CCCn3ccnc3-c3ccccc3)n2)cc1`, with -12.1% [at 11.4 µM].

Turning to `CC(=O)Nc1ccc(S(=O)(=O)NC2(C(F)(F)F)NC(=O)N(c3ccc(Cl)cc3)C2=O)cc1` (stereo not drawn), the “activity, negative = inhibition” value is 7.68%.

With `COc1cc(OC)cc(C(=O)NC(=S)NCCc2ccccc2)c1`, the AC50 was 1.26 µM (active). Turning to `CN(C)Cc1ccccc1-c1ccc2ncnc(N(C)C)c2c1`, the AC50 was 12.6 µM (active).

For `Cn1cccc1C(=O)N1CCC[C@@]2(CCN(Cc3ccc(C#N)cc3)C2)C1`, the “activity, negative = inhibition” value was 0.0918%. On the same count and under the same terms, then `CC1(C)CC(=O)C([C@H]2C3=C(CC(C)(C)CC3=O)Oc3ccccc32)C(=O)C1`, with -6.77%; and `CCN1C(=O)c2cccc3c(NC(=O)c4cccc(N5C(=O)CCC5=O)c4)ccc1c23`, with -15.9%.

As to `c1csc(CNc2ccnc(-c3ccc4c(c3)OCO4)n2)c1`, the AC50 is 0.316 µM (active). Still for that read-out and setting: the value for `CC(C)On1c(SC(C)C)nc2ccccc2c1=O` was 2 µM (active); that for `O=c1c2ccc([N+](=O)[O-])c3cccc(c32)c2nc3ccccc3n12` was 3.55 µM (active); that for `CS(=O)(=O)Nc1cccc(-c2ccc3ncnc(NCc4cccs4)c3c2)c1` was 0.0794 µM (active). Take `CC(C)CNS(=O)(=O)c1cc(C(=O)N2CC(C)OC(C)C2)c(Cl)cc1Cl` (stereo not drawn): the “activity, negative = inhibition” value was 2.27%.

Take `COc1ncc2nc(-c3ccc(Cl)cc3)c(=O)n(-c3ccccc3)c2n1`: the AC50 is 1.58 µM (active). `CO[C@@H](C(C)C)[C@@H](C)[C@@H]1OC(=O)C[C@@H]1O`: the activity, negative = inhibition was -5.03% [at 11.4 µM]. For the compound `O=C(O)[C@@H]1CCCNC1`, the activity, negative = inhibition is -0.55% [at 25.6 µM]. For `Cc1ccc(S(=O)(=O)Nc2nc3ccccc3nc2N2CCc3ccccc3C2)cc1`, the AC50 was 22.4 µM (active). In the case of `O=C(c1csnn1)N1CCC2(CC1)CCN(c1ccncc1)CC2`, the AC50 entry was “inactive”.

Regarding `CN1c2ccccc2C(O)=C(C(=O)Nc2ccccc2)S1(=O)=O`, the “activity, negative = inhibition” value is 22.2%. As to `COc1cccc([C@H]2Oc3ccc(OC)cc3/C(=N\O[C@@H]3O[C@H](COC(C)=O)[C@H](OC(C)=O)[C@H](OC(C)=O)[C@H]3OC(C)=O)[C@@H]2O)c1`, the activity, negative = inhibition was 2.78% [at 11.4 µM]. On the same count and under the same terms, then `CCC1CCCCN1Cc1cc(OC)c(O)c([N+](=O)[O-])c1` (stereo not drawn), with -1.7%. On to `CN1CCc2cc(NC(=O)Nc3cccnc3)ccc21`, for which the AC50 was 0.0794 µM (active). Same read-out and setting: then `COc1ccccc1-c1nccc(-n2ccnc2)n1`, with 0.158 µM (active); and `COc1cc(OC)c2nc(C)c3c(c2c1)N(c1ccc(O)cc1)CC3`, with 2.24 µM (active).

`COc1ccc(C(=O)Nc2cc(Cl)ccc2OC(=O)c2ccc(OC)cc2)cc1`: the AC50 was 10 µM (active). Regarding `COc1ccccc1CC(=O)Nc1cc2oc3ccccc3c2cc1OC`, the AC50 is 1 µM (active). With `CCn1c(C)nc2cc(C(=O)NNS(=O)(=O)c3ccccc3F)ccc21`, the AC50 was 25.1 µM (active). Turning to `O=C(Cn1nnc2ccccc21)N1CCCCC1`, the “activity, negative = inhibition” value was -2.49%. On to `CC(O)(P(=O)(O)O)P(=O)(O)O`, for which the activity, negative = inhibition was -0.0229% [at 25.6 µM]. For `COc1cccc2cc(C(=O)CC3(O)C(=O)N(Cc4ccccc4)c4ccccc43)c(=O)oc12` (stereo not drawn), the AC50 is 15.8 µM (active). `N#C/C(=C\c1ccc(O)c(O)c1)C(N)=O`: the half-maximal activity concentration (AC50) is 39.8 µM (active). In the case of `COc1ccc(CNn2c(C)nc3ccccc3c2=O)cc1`, the concentration at half-maximal activity (AC50) is 12.6 µM (active). Still for that read-out and setting: the value for `Cn1c(=O)c(-c2ccc(Cl)cc2)nc2cnc(N3CCOCC3)nc21` was 2.51 µM (active). With `Cn1c(=S)c2[nH]c(SCCCc3ccccc3)nc2n(C)c1=O`, the AC50 was 3.16 µM (active). On to `CCOC(=O)COc1c(C=O)cc(Br)cc1OC`, for which the AC50 was 4.47 µM (active).
